Source: PubChem BioAssay AID1159580 (chemical genetic matrix, 2015)
Values joined by “and” are separate entries in the source; they are usually repeats but may differ in a detail not shown here. Identical values can stand only once. Among all 5,500 compounds or so, about 2,000 (36%) were called active. Inconclusive results (about 18%) are left out. No stated cut-off is given here; in the data, active means normalized growth mostly below about 0.91 (no sharp cut-off); inconclusive means no clear call, values can overlap the other calls; inactive means mostly above about 0.92. The list shows a part of the results.

Assay: chemical genetic growth profiling, strain panel (AID 1159580);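 further: tested at 20 µM; growth read once vehicle control cultures reached saturation at 30 °C; 1 = growth at the plate median or of vehicle wells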
Settings: S. cerevisiae deletion strains, growth OD

**Q.** Which normalized growth (locus YAL013W, strain DEP1, stronger effect = lower value) does the source give for `O=C(OCCNc1ccc([N+](=O)[O-])cn1)c1ccc([N+](=O)[O-])o1` here?
**A.** 0.848 (active)

**Q.** What about the normalized growth (locus YAR019C, strain CDC15, stronger effect = lower value) of the same molecule?
**A.** 0.898 (inactive)

**Q.** What about the normalized growth (locus YBL105C, strain PKC1, stronger effect = lower value) of the same molecule?
**A.** 0.927 (inactive)

**Q.** And the normalized growth (locus YBR135W, strain CKS1, stronger effect = lower value)?
**A.** 0.922 (inactive)

**Q.** And the normalized growth (locus YBR136W, strain MEC1, stronger effect = lower value)?
**A.** 0.919 (inactive)

**Q.** What about the normalized growth (locus YBR160W, strain CDC28, stronger effect = lower value) of the same molecule?
**A.** 0.92 (inactive)

**Q.** And the normalized growth (locus YBR229C, strain ROT2, stronger effect = lower value)?
**A.** 0.816 (active)

**Q.** And the normalized growth (locus YCL061C, strain MRC1, stronger effect = lower value)?
**A.** 0.86 (active)

**Q.** And the normalized growth (locus YDL017W, strain CDC7, stronger effect = lower value)?
**A.** 0.932 (inactive)

**Q.** And the normalized growth (locus YDL028C, strain MPS1, stronger effect = lower value)?
**A.** 0.917 (inactive)

**Q.** What about the normalized growth (locus YDL101C, strain DUN1, stronger effect = lower value) of the same molecule?
**A.** 0.947 (inactive) and 0.908 (inactive)

**Q.** What about the normalized growth (locus YDL108W, strain KIN28, stronger effect = lower value) of the same molecule?
**A.** 0.922 (inactive)

**Q.** What about the normalized growth (locus YDL132W, strain cdc53, stronger effect = lower value) of the same molecule?
**A.** 0.888 (active)

**Q.** And the normalized growth (locus YDL134C, strain PPH21, stronger effect = lower value)?
**A.** 0.961 (inactive)

**Q.** And the normalized growth (locus YDL214C, strain PRR2, stronger effect = lower value)?
**A.** 0.742 (inactive)

**Q.** What about the normalized growth (locus YDR052C, strain DBF4, stronger effect = lower value) of the same molecule?
**A.** 0.81 (active)

**Q.** And the normalized growth (locus YDR054C, strain cdc34, stronger effect = lower value)?
**A.** 0.898 (inactive)

**Q.** And the normalized growth (locus YDR150W, strain NUM1, stronger effect = lower value)?
**A.** 0.866 (inactive)

**Q.** And the normalized growth (locus YDR226W, strain ADK1, stronger effect = lower value)?
**A.** 0.887 (active)

**Q.** What about the normalized growth (locus YDR477W, strain SNF1, stronger effect = lower value) of the same molecule?
**A.** 0.829 (inactive)

**Q.** And the normalized growth (locus YEL061C, strain CIN8, stronger effect = lower value)?
**A.** 0.931 (inactive)

**Q.** And the normalized growth (locus YER123W, strain YCK3, stronger effect = lower value)?
**A.** 0.673 (inactive)

**Q.** And the normalized growth (locus YER133W, strain GLC7, stronger effect = lower value)?
**A.** 0.771 (inactive)

**Q.** What about the normalized growth (locus YFL009W, strain cdc4, stronger effect = lower value) of the same molecule?
**A.** 0.903 (inactive)

**Q.** What about the normalized growth (locus YFL029C, strain CAK1, stronger effect = lower value) of the same molecule?
**A.** 0.894 (inactive)

**Q.** What about the normalized growth (locus YFR003C, strain YPI1, stronger effect = lower value) of the same molecule?
**A.** 0.924 (inactive)

**Q.** And the normalized growth (locus YFR019W, strain FAB1, stronger effect = lower value)?
**A.** 0.583 (active)

**Q.** And the normalized growth (locus YFR028C, strain CDC14, stronger effect = lower value)?
**A.** 0.91 (inactive)

**Q.** And the normalized growth (locus YGR040W, strain KSS1, stronger effect = lower value)?
**A.** 0.735 (inactive)

**Q.** What about the normalized growth (locus YGR052W, strain FMP48, stronger effect = lower value) of the same molecule?
**A.** 0.735 (inactive)

**Q.** What about the normalized growth (locus YGR078C, strain PAC10, stronger effect = lower value) of the same molecule?
**A.** 0.786 (active)

**Q.** What about the normalized growth (locus YGR092W, strain DBF2, stronger effect = lower value) of the same molecule?
**A.** 0.17 (active)

**Q.** And the normalized growth (locus YGR229C, strain SMI1, stronger effect = lower value)?
**A.** 0.979 (inactive)

**Q.** What about the normalized growth (locus YHR030C, strain SLT2, stronger effect = lower value) of the same molecule?
**A.** 0.885 (inactive) and 0.148 (active)

**Q.** What about the normalized growth (locus YHR079C, strain IRE1, stronger effect = lower value) of the same molecule?
**A.** 0.67 (inactive)

**Q.** What about the normalized growth (locus YHR082C, strain KSP1, stronger effect = lower value) of the same molecule?
**A.** 0.914 (inactive)

**Q.** And the normalized growth (locus YHR087W, strain rtc3, stronger effect = lower value)?
**A.** 0.744 (active)

**Q.** What about the normalized growth (locus YHR205W, strain SCH9, stronger effect = lower value) of the same molecule?
**A.** 0.663 (inactive)

**Q.** And the normalized growth (locus YIL147C, strain SLN1, stronger effect = lower value)?
**A.** 0.931 (inactive)

**Q.** What about the normalized growth (locus YJL095W, strain BCK1, stronger effect = lower value) of the same molecule?
**A.** 0.677 (inactive)

**Q.** And the normalized growth (locus YJL128C, strain PBS2, stronger effect = lower value)?
**A.** 0.895 (inactive)

**Q.** What about the normalized growth (locus YJL157C, strain FAR1, stronger effect = lower value) of the same molecule?
**A.** 0.788 (inactive)

**Q.** What about the normalized growth (locus YJL187C, strain SWE1, stronger effect = lower value) of the same molecule?
**A.** 0.86 (active)

**Q.** And the normalized growth (locus YJR016C, strain ILV3, stronger effect = lower value)?
**A.** 0.942 (inactive)

**Q.** And the normalized growth (locus YJR043C, strain POL32, stronger effect = lower value)?
**A.** 0.968 (inactive)

**Q.** And the normalized growth (locus YJR066W, strain TOR1 (second series), stronger effect = lower value)?
**A.** 0.391 (active)

**Q.** And the normalized growth (locus YJR066W, strain TOR1, stronger effect = lower value)?
**A.** 0.78 (inactive)

**Q.** And the normalized growth (locus YJR075W, strain HOC1, stronger effect = lower value)?
**A.** 0.795 (active)

**Q.** What about the normalized growth (locus YKL048C, strain ELM1, stronger effect = lower value) of the same molecule?
**A.** 0.772 (active)

**Q.** What about the normalized growth (locus YKL067W, strain YNK1, stronger effect = lower value) of the same molecule?
**A.** 0.708 (active)

**Q.** What about the normalized growth (locus YKL101W, strain HSL1, stronger effect = lower value) of the same molecule?
**A.** 0.737 (inactive)

**Q.** And the normalized growth (locus YKL193C, strain SDS22, stronger effect = lower value)?
**A.** 0.899 (inactive)

**Q.** What about the normalized growth (locus YKL203C, strain TOR2, stronger effect = lower value) of the same molecule?
**A.** 0.822 (inactive)

**Q.** What about the normalized growth (locus YLR039C, strain RIC1, stronger effect = lower value) of the same molecule?
**A.** 0.449 (active)

**Q.** What about the normalized growth (locus YLR058C, strain SHM2 (second series), stronger effect = lower value) of the same molecule?
**A.** 0.943 (inactive)

**Q.** What about the normalized growth (locus YLR085C, strain ARP6, stronger effect = lower value) of the same molecule?
**A.** 0.727 (active)

**Q.** What about the normalized growth (locus YLR113W, strain HOG1, stronger effect = lower value) of the same molecule?
**A.** 0.444 (active)

**Q.** What about the normalized growth (locus YLR133W, strain CKI1, stronger effect = lower value) of the same molecule?
**A.** 0.813 (inactive)

**Q.** And the normalized growth (locus YLR262C, strain YPT6, stronger effect = lower value)?
**A.** 0.703 (active)

**Q.** And the normalized growth (locus YLR403W, strain SFP1, stronger effect = lower value)?
**A.** 0.845 (inactive)

**Q.** What about the normalized growth (locus YML070W, strain DAK1, stronger effect = lower value) of the same molecule?
**A.** 0.609 (active)

**Q.** What about the normalized growth (locus YML094W, strain GIM5, stronger effect = lower value) of the same molecule?
**A.** 0.896 (inactive)

**Q.** And the normalized growth (locus YMR001C, strain CDC5, stronger effect = lower value)?
**A.** 0.915 (inactive)

**Q.** And the normalized growth (locus YMR205C, strain PFK2 (second series), stronger effect = lower value)?
**A.** 0.884 (inactive)

**Q.** And the normalized growth (locus YMR219W, strain ESC1, stronger effect = lower value)?
**A.** 0.809 (active)

**Q.** What about the normalized growth (locus YMR263W, strain SAP30, stronger effect = lower value) of the same molecule?
**A.** 0.827 (active)

**Q.** And the normalized growth (locus YMR277W, strain FCP1, stronger effect = lower value)?
**A.** 0.904 (inactive)

**Q.** What about the normalized growth (locus YMR307W, strain GAS1, stronger effect = lower value) of the same molecule?
**A.** 0.817 (inactive)

**Q.** What about the normalized growth (locus YNL006W, strain LST8, stronger effect = lower value) of the same molecule?
**A.** 0.933 (inactive)

**Q.** And the normalized growth (locus YNL020C, strain ARK1, stronger effect = lower value)?
**A.** 0.81 (inactive)

**Q.** What about the normalized growth (locus YNL153C, strain GIM3, stronger effect = lower value) of the same molecule?
**A.** 0.957 (inactive)

**Q.** What about the normalized growth (locus YNL161W, strain CBK1, stronger effect = lower value) of the same molecule?
**A.** 0.902 (inactive)

**Q.** What about the normalized growth (locus YNL183C, strain NPR1, stronger effect = lower value) of the same molecule?
**A.** 0.684 (inactive)

**Q.** What about the normalized growth (locus YNL207W, strain RIO2, stronger effect = lower value) of the same molecule?
**A.** 0.9 (inactive)

**Q.** And the normalized growth (locus YNL222W, strain SSU72, stronger effect = lower value)?
**A.** 0.915 (inactive)

**Q.** And the normalized growth (locus YNL298W, strain CLA4 (second series), stronger effect = lower value)?
**A.** 0.956 (inactive)

**Q.** What about the normalized growth (locus YNL307C, strain MCK1 (second series), stronger effect = lower value) of the same molecule?
**A.** 0.709 (inactive)

**Q.** What about the normalized growth (locus YNL322C, strain KRE1, stronger effect = lower value) of the same molecule?
**A.** 0.913 (active)

**Q.** What about the normalized growth (locus YNR030W, strain Alg12, stronger effect = lower value) of the same molecule?
**A.** 0.776 (active)

**Q.** And the normalized growth (locus YOL006C, strain TOP1, stronger effect = lower value)?
**A.** 0.831 (inactive)

**Q.** And the normalized growth (locus YOL078W, strain AVO1, stronger effect = lower value)?
**A.** 0.902 (inactive)

**Q.** And the normalized growth (locus YOL136C, strain PFK27, stronger effect = lower value)?
**A.** 0.697 (inactive)

**Q.** And the normalized growth (locus YOR061W, strain CKA2, stronger effect = lower value)?
**A.** 0.735 (inactive)

**Q.** And the normalized growth (locus YOR119C, strain RIO1, stronger effect = lower value)?
**A.** 0.838 (inactive)

**Q.** And the normalized growth (locus YOR231W, strain MKK1, stronger effect = lower value)?
**A.** 0.572 (active)

**Q.** What about the normalized growth (locus YOR329C, strain SCD5, stronger effect = lower value) of the same molecule?
**A.** 0.921 (inactive)

**Q.** What about the normalized growth (locus YPL031C, strain PHO85, stronger effect = lower value) of the same molecule?
**A.** 0.814 (inactive)

**Q.** What about the normalized growth (locus YPL055C, strain LGE1, stronger effect = lower value) of the same molecule?
**A.** 0.738 (active)

**Q.** What about the normalized growth (locus YPL153C, strain RAD53, stronger effect = lower value) of the same molecule?
**A.** 0.351 (active)

**Q.** What about the normalized growth (locus YPL204W, strain HRR25, stronger effect = lower value) of the same molecule?
**A.** 0.749 (inactive)

**Q.** And the normalized growth (locus YPL209C, strain IPL1, stronger effect = lower value)?
**A.** 0.921 (inactive)

**Q.** What about the normalized growth (locus YPL241C, strain CIN2, stronger effect = lower value) of the same molecule?
**A.** 0.931 (inactive)

**Q.** And the normalized growth (locus YPL256C, strain CLN2, stronger effect = lower value)?
**A.** 0.624 (active)

**Q.** And the normalized growth (locus YPR025C, strain CCL1, stronger effect = lower value)?
**A.** 0.929 (inactive)

**Q.** What about the normalized growth (locus YPR106W, strain ISR1, stronger effect = lower value) of the same molecule?
**A.** 0.945 (inactive)

**Q.** And the normalized growth (locus YPR111W, strain DBF20, stronger effect = lower value)?
**A.** 0.888 (inactive)

**Q.** What about the normalized growth (locus YPR135W, strain CTF4, stronger effect = lower value) of the same molecule?
**A.** 0.944 (inactive)

**Q.** What about the normalized growth (strain NNK1, stronger effect = lower value) of the same molecule?
**A.** 0.913 (inactive)

**Q.** And the normalized growth (strain TSCII, stronger effect = lower value)?
**A.** 0.894 (inactive)
